Bioassay records from PubChem.
Compounds with a hit are over-represented: about 2.3% of the library has one in this group of screens.
PTHR1 ag = qHTS for PTHR1 Agonists: Primary Screen | Potency, µM (titrated, usually from 115 µM), hits mostly activators | AID 743266, 2014 | 410,000 tested, 0.075% active | Parathyroid hormone/parathyroid hormone-related peptide receptor (Homo sapiens), Q03431 | HEK293 GP2 PTHR1 cells, GloSensor cAMP luminescence, 1 h; note: nearly all actives have a fitted effect of over 55% in size
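HEK-293-derived GP2 cells expressing PTHR1 and a GloSensor cAMP reporter, 3,000/well, plated overnight, given luciferin plus IBMX (each 0.5 mM as added) for 1 h at 37 °C, then compound for 1 h at 37 °C. Luminescence was read after 15 min at room temperature.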
GLP1R inv ag = qHTS of GLP-1 Receptor Inverse Agonists (Inhibition Mode). Glucagon-like peptide 1 receptor (Homo sapiens), P43220. HEK293 GLP-1R CRE-luciferase, luminescence, 24 h; GLP-1R form is constitutively active. Potency, µM (titrated, usually from 38.3 µM), hits mostly inhibitors. 410,000 tested, 1.6% active; note: nearly all actives have a fitted effect of over 55% in size
Target sequence (P43220 whole entry, looked up): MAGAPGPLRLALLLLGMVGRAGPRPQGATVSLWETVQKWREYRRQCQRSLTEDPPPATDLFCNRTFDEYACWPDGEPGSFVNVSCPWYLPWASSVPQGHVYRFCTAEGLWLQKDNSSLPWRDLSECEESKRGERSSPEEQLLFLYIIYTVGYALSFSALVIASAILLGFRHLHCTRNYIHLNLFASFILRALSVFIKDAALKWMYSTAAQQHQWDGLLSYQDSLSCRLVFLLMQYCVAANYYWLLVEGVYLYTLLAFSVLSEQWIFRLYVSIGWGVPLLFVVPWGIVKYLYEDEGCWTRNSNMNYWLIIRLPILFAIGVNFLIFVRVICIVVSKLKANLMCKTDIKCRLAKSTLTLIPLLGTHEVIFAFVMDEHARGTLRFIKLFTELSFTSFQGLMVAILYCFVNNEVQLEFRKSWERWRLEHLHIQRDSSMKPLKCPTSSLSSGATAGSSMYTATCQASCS
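GLP-1R inverse agonism mode: basal reporter luminescence in engineered HEK293 cells measured after one day of compound exposure at 37 deg C, with a 12 min room-temperature detection step.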
GLS inhibitor = qHTS for Inhibitors of Glutaminase (GLS); GLS enzymatic activity, qHTS titration; Potency, µM (series often up to 45.5 µM), usual class: inhibitors; 410,000 tested, 0.21% active
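Coupled fluorescence readout: glutamate oxidase/HRP/Amplex Red detect glutamate formed by hKGA from L-glutamine (1 mM solution added). Buffer 45 mM KH2PO4 pH 8.2, 0.02% Tween-20; reads at t0 and 30 min RT.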
GLP1R ag = qHTS of GLP-1 Receptor Agonists | Glucagon-like peptide 1 receptor (Homo sapiens), P43220 | HEK293 GLP-1R CRE-luciferase, luminescence, 4-6 h; cells express a hypersensitive GLP-1R form | Potency, µM (highest dose often 45.6 µM), usual class: activators | 380,000 tested, 0.007% active | AID 624172, 2012
ALOX12 inh = Primary qHTS assay for inhibitors of human arachidonate 12S-lipoxygenase (ALOX12): Round 2; Polyunsaturated fatty acid lipoxygenase ALOX12 (Homo sapiens), P18054; 580,000 tested, 1.1% active; Potency, µM (highest dose often 108 µM), actives largely listed as inhibitors; purified 12hLO, xylenol orange hydroperoxide absorbance
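Hydroperoxide product was detected by ferrous iron/xylenol orange as the 573 to 405 nm absorbance ratio. Arachidonic acid at 40 uM (final) was turned over for 30 min at room temperature by 150 nM human 12hLO, pH 7.0 Hepes buffer, after 15 min compound preincubation.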
Glioma ERSR ind = qHTS for Inducers of the Endoplasmic Reticulum Stress Response (ERSR) in Human Glioma: qHTS; U87-MG GRP78 promoter luciferase reporter, 16 h; AID 602332, 2012; Potency, µM, most hits filed as activators; 420,000 tested, 0.02% active; note: series mostly up to about 76 µM; nearly all actives have a fitted effect of over 35% in size
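Stably transfected U87-MG human glioma cells carrying a GRP78-based luminescent sensor were seeded at 1000 cells/well, pin-dosed with compounds and incubated 16 h. Luciferase reagent was then added, and end-point luminescence was read after 10 min at room temperature.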
Hits are given with their value; i = inactive; ? = inconclusive; nt = no result given; ! = repeats disagree. Calls come from the whole dose curve; as a rule, active = well fitted curve in the direction sought with a large enough effect; inconclusive = small, poorly fitted or top-dose-only effect, or another doubt; inactive = no such curve, though single readings can be large; an effect the other way counts as inactive or inconclusive.

SMILES	PTHR1 ag	GLP1R inv ag	GLS inhibitor	GLP1R ag	ALOX12 inh	Glioma ERSR ind
COc1ccccc1NS(=O)(=O)c1cc(C(=O)N2CCc3sccc3C2)ccc1C	nt	nt	nt	nt	i	nt
C/C=C(/C)C(=O)Nc1cccc(C2=NOC3(C2)C[C@@H](C(N)=O)N(C(=O)CC(c2ccccc2)c2ccccc2)C3)c1 (some centres not stated)	i	?	i	i	i	i
C=CCOC(=O)C1=C(C)NC(C)=C(C(=O)OCC=C)C1c1ccco1	i	11.2µM	i	i	i	i
Cc1cc(NCCCN)nc(-c2ccccc2O)n1	i	10µM	i	i	i	i
Fc1ccc(N=Cc2ccc3ncccc3c2)c(Cl)c1	nt	nt	nt	nt	i	nt
Cc1cc(SCC(=O)NC2(C#N)CCCCC2)nc2c(C)cccc12	i	10µM	i	i	i	i
Cc1cc(Cl)cc(Cl)c1OCCOc1cccc2cccnc12	i	8.9µM	i	i	i	i
COc1cc(OC)c(OC)cc1CNC(=O)c1cc(Br)ccc1O	nt	nt	nt	nt	i	nt
CCCOc1ccc(N2C(=O)CC(N(CCc3ccc(OC)c(OC)c3)C(=S)Nc3ccccc3)C2=O)cc1 (configuration not stated)	i	5.62µM	i	i	nt	i
COc1ccc(C(=O)COC(=O)c2cc(C)nc3c(C)cccc23)cc1	nt	nt	nt	nt	i	nt
Cc1ncc([N+](=O)[O-])n1CCOC(=O)c1cc(Cl)cc(Cl)c1N	i	?	i	i	31.6µM	i
Cc1ccc(C(=O)NCCC23CC4CC(CC(C4)C2)C3)cc1	nt	nt	nt	nt	i	nt
Cc1cccc(N2CC(C(=O)Nc3nnc(SCCN4CCOCC4)s3)CC2=O)c1 (configuration not stated)	i	i	i	i	i	i
COc1ccc(CNC(=O)c2ccc3noc(-c4ccccc4)c3c2)cc1OC	nt	nt	nt	nt	i	nt
CC(NCC(O)COCc1ccc(Cl)cc1)c1ccccc1 (configuration not stated)	i	?	?	i	i	i
Cc1ccc(C)c(N/N=C2\CCCNC2=O)c1	i	i	i	i	8.91µM	i
Cc1[nH]c(-c2ccc(F)cc2)cc1C(=O)N1CCN(c2cccc(Cl)c2)CC1	i	5µM	i	i	i	i
Cc1cccc(C)c1N1C(=O)[C@@H]2C(c3ccccc3Cl)=NO[C@@H]2C1=O	i	i	i	i	i	i
Cc1ccc(N=Nc2c(C)[nH]n(C(N)=S)c2=O)cc1C	i	0.501µM	i	i	i	i
CCOC(=O)C(=NCC1CCCO1)NNc1cc(Cl)ccc1Cl (configuration not stated)	i	11µM	i	i	?	i
O=C(Cc1ccccc1)Nc1ccc(O)c(-c2nc3ccccc3o2)c1	nt	nt	nt	nt	i	nt
CN(CCCCOc1ccc(F)cc1)Cc1ccccc1	i	?	i	i	1.12µM	i
